A549 tox = Nrf2 qHTS screen for inhibitors: counterscreen for cytotoxicity | AID 504648, 2011 | 390,000 tested, 0.16% active | A549 ARE-Fluc cells, CellTiter-Fluor viability, 18-24 h | Potency, µM (doses to about 46 µM), for the others: at the top dose activity change, negative = cytotoxicity, most hits filed as inhibitors; further: potency means the concentration at half of the fitted maximal effect; on the % scale 0 is the no-effect control and ±100 the full control effect
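A549 ARE_Fluc cells in 5% FBS OPTI-MEM were exposed to compounds in concentration-response for 18-24 h at 37 deg C. Viability was read by CellTiter-Fluor fluorescence (Ex 405/Em 525) after 30 min, before the luciferase read.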
IDH1 R132H inh = qHTS for Inhibitors of mutant isocitrate dehydrogenase 1 (IDH1): qHTS | Isocitrate dehydrogenase [NADP] cytoplasmic (Homo sapiens), O75874 | IDH1-R132H enzyme, NADPH consumption, diaphorase/resazurin fluorescence | Potency, µM (highest dose often 76.6 µM), without a hit: top-dose activity change, negative = inhibition, usual class: inhibitors | 390,000 tested, 0.093% active | AID 602179, 2012; further: potency means the concentration at half of the fitted maximal effect; on the % scale 0 is the no-effect control and ±100 the full control effect; nearly all actives have a fitted effect of over 65% in size
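IDH1-R132H (0.5 ug/mL dispensed) in pH 7.5 Tris buffer was preincubated 30 min with compound, then given a substrate mix of 0.016 mM NADPH and 2 mM alpha-KG for 80 min at room temperature; remaining NADPH was read by diaphorase/resazurin fluorescence.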
Nrf2 inh = Nrf2 qHTS screen for inhibitors; Potency, µM (doses to about 46 µM), without a hit: top-dose activity change, negative = inhibition, hits mostly inhibitors; A549 ARE-Fluc reporter, luciferase luminescence, 18-24 h; 360,000 tested, 2.1% active; further: potency means the concentration at half of the fitted maximal effect; on the % scale 0 is the no-effect control and ±100 the full control effect; nearly all actives have a fitted effect of over 60% in size
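Quantitative HTS in A549 cells stably bearing an antioxidant response element-firefly luciferase construct. Inhibition of Nrf2-driven transcription was scored by luminescence after 18-24 h of compound exposure at 37 °C.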
12-LOX inh = Primary qHTS assay for inhibitors of human arachidonate 12S-lipoxygenase (ALOX12): Round 2; purified 12hLO, xylenol orange hydroperoxide absorbance; Polyunsaturated fatty acid lipoxygenase ALOX12 (Homo sapiens), P18054; 580,000 tested, 1.1% active; Potency, µM (titrated, usually from 108 µM), for the others: at the highest dose activity change, negative = inhibition, actives largely listed as inhibitors; further: potency means the concentration at half of the fitted maximal effect; on the % scale 0 is the no-effect control and ±100 the full control effect
Target sequence (P18054 whole entry, looked up): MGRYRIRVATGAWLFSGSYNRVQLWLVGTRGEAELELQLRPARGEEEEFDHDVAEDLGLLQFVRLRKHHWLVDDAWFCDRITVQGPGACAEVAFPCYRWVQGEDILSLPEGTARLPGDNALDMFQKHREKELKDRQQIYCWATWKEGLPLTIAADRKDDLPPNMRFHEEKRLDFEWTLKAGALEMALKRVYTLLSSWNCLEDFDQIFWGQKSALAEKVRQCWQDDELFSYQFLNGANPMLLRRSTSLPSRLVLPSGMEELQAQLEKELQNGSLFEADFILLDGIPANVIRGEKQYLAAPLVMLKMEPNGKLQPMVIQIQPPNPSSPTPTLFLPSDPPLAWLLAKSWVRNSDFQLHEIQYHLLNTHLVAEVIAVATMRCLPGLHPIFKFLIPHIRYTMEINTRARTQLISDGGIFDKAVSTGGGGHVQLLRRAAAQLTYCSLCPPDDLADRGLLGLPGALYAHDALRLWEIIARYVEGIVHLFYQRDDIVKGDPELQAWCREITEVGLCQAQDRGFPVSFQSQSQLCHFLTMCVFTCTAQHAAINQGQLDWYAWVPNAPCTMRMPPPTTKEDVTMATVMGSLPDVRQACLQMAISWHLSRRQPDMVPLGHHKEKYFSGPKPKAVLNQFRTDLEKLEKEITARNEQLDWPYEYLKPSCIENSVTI
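Hydroperoxide product was detected by ferrous iron/xylenol orange as the 573 to 405 nm absorbance ratio. Arachidonic acid at 40 uM (final) was turned over for 30 min at room temperature by 150 nM human 12hLO, pH 7.0 Hepes buffer, after 15 min compound preincubation.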
Nrf2 ARE act = qHTS of Nrf2 Activators; 410,000 tested, 0.31% active; Potency, µM (top dose mostly 46.1 µM), for inactives: at the highest dose activation, actives largely listed as activators; AREc32 ARE-luciferase reporter (MCF7-derived line), luminescence, 24 h; AID 624171, 2012; further: potency means the concentration at half of the fitted maximal effect; % of control where 0% means no effect; nearly all actives have a fitted effect of over 65% in size
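ARE-driven firefly luciferase activity in AREc32 cells measured after a 24 hr compound exposure at 37 deg C, using Steady-Glo reagent and a 30 min room-temperature hold.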
LDHA inh = qHTS assay for inhibitors of human lactate dehydrogenase; 480,000 tested, 0.15% active; activity change, % (values are at about 110 or 230 µM); AID 1347041, 2019; purified LDHA, NADH/diaphorase-resazurin fluorescence; hits give low values; in the data active means activity change below about -30%; inconclusive means mostly about -25% to -30%;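 further: plate controls were DMSO wells for no effect and wells without enzyme for full effect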
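Human LDH5 (2 nM) was incubated with 0.06 mM NADH and 0.2 mM pyruvate for 5 min at room temperature in Tris pH 7.4. Remaining NADH was coupled through diaphorase/resazurin, and resorufin fluorescence was read at 0 and 20 min.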
* hit, by the source's call; ? = inconclusive; . = not tested or not shown; [ ] = remark or other dose. Only some compounds are listed: those with a hit (about 2.7% of all), similar ones and a draw of the others. Unless noted, the call rests on the fitted dose curve; in most records, active means well fitted curve in the direction sought with a large enough effect; inconclusive means small, poorly fitted or top-dose-only effect, or another doubt; inactive means no such curve, though single readings can be large; an effect the other way counts as inactive or inconclusive.

SMILES	A549 tox	IDH1 R132H inh	Nrf2 inh	12-LOX inh	Nrf2 ARE act	LDHA inh
O=c1c(Cl)c(N/N=C/c2ccc(Br)cc2)cnn1-c1ccccc1	-20%	-5%	?	-24%	7.1µM*	-7
N#Cc1nc(COc2ccc(Br)cc2)oc1NCc1ccco1	.	.	.	?	.	-5
Cc1c(NC(=O)c2c(NC(=O)CNC3CC3)sc3c2CCCC3)c(=O)n(-c2ccccc2)n1C	0%	3%	6%	6%	0%	-89*
CCCCn1c(=O)[nH]c(=O)c2c1nc(CCc1ccccc1)c(=O)n2CCOC	.	.	.	?	.	3
CC(C)COc1ccc(Br)cc1C(N)=O	.	.	.	-14%	.	-1
CCSc1ccccc1C(=O)Nc1nc2cc(OC)c(OC)cc2c(=O)[nH]1	.	.	.	1%	.	1
O=C(O)c1ccc2c3c(ncnc13)-c1ccccc1C2=O	3.3µM*	9%	2.6µM*	.	13%	27
Fc1ccc(-c2nc3c4ccccc4ccn3c2Cc2cccc(Cl)c2)cc1	.	.	.	12%	19%	1
COc1cc(/C=C(/C#N)C(=O)O)ccc1OC(=O)c1cccs1	.	.	.	?	.	-4
C/C(=N\Nc1ccc(Br)cc1)c1ccc2c(c1)Cc1ccccc1-2	.	.	.	10µM*	.	9
O=[N+]([O-])c1ccc(S(=O)(=O)CC(CN2CCCCC2)N2CCCCC2)cc1 (stereo not given)	-4%	9%	?	0%	0%	2
O=C(OCC(=O)N1CCN(C(=O)c2ccco2)CC1)c1cc(-c2ccc(Cl)c(Cl)c2Cl)nc2ccccc12	?	7%	?	11%	0%	-10
Cn1cc(/C=C/c2cc[n+](C)cc2)c2cc(Cl)ccc21	?	1%	10µM*	1%	0%	14
COc1cc(F)c(S(=O)(=O)N2CCCN(S(=O)(=O)c3cccc(NC(C)=O)c3)CC2)c(F)c1	-9%	.	16µM*	.	.	-1
CC(=O)/C=N/Nc1ccccc1	2%	12%	-4%	-4%	0%	2
CCN(CC)c1ccc(-c2nnc(SCc3ncc(-c4ccccc4)o3)o2)cc1	.	.	.	13%	.	1
CCCN1C(=O)[C@@H]2[C@@H](CCN2C(=O)CSCC(=O)O)N(Cc2cccs2)C1=O	.	.	.	32µM*	.	.
Cc1cccc(C)c1NC(=O)CSc1nc2nc(C)c(Br)cc2[nH]1	.	.	.	32%	.	1
O=C(O)c1ccc(/C=N/n2cc(-c3ccccc3)[nH]c2=S)cc1	-8%	3%	?	45µM*	0%	-2
CCNC(=O)c1cccc(NC(=O)Cc2ccc(OC)cc2)c1	.	.	.	4%	.	5
O=C(NCCc1ccccc1)C1CCCN(C2CCN(Cc3nccs3)CC2)C1 (stereo not given)	.	.	.	26%	.	.
COc1ccc(NC(=O)Cc2c(Cl)cccc2Cl)cc1OC	.	.	.	1%	.	-4
Cc1ccc(S(=O)(=O)NCC2(c3ccccc3)CC2)c(Cl)c1	.	.	.	-13%	.	5
COc1ccccc1CNC(=O)CCc1nnc2ccc(NCc3ccco3)nn12	.	.	.	0%	.	-2
O=C(CCCN1C(=O)/C(=C/c2ccccc2Cl)SC1=S)Nc1ccccn1	-23%	-2%	21µM*	-19%	1%	-4

Screening data as filed in PubChem BioAssay.
